Most compounds without a hit are left out; they make up all but 19% or so of the library.
DT40 TDP1 CPT – DT40-hTDP1 cell growth loss with CPT; hit rate 12% among 420,000; Potency, µM (series often up to 46.2 µM), without a hit: at the top dose activity change, negative = growth inhibition, usual class: inhibitors; chicken DT40 Tdp1-/-;hTDP1 cells + 20 nM CPT, ATP luminescence, 48 h; also: potency is read from the fitted curve at half-maximal effect; nearly all actives have a fitted effect of over 55% in size
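Chicken DT40 Tdp1-/- cells stably complemented with human TDP1 were seeded at 400 cells/well in medium containing 20 nM camptothecin, exposed to pin-transferred compounds, and grown at 37 °C for at least 48 hr. Viability was read as ATP luminescence.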
IL-1B inflam inh – inhibitors of inflammasome signaling (IL-1 beta secretion). activity change, % at 57.5 µM. hit rate 4.7% among 360,000. THP-1 LPS/ATP IL-1B secretion, AlphaLISA, 16 h; hits give low values; in the data active = activity change below about -50%; inconclusive = mostly about -30% to -49%
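THP-1 cells pretreated 1 hr with compounds (up to 57.5 uM final), then stimulated with LPS (250 ng/mL final) plus ATP (1.25 mM final); secreted IL-1B measured by AlphaLISA after 16 hr, decreased signal indicating inhibition.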
TDP1 inh – inhibitors of human tyrosyl-DNA phosphodiesterase TDP1. recombinant TDP1, AlphaScreen DNA substrate cleavage. Potency, µM (doses to about 130 µM), for inactives: top-dose activity change, negative = inhibition, hits mostly inhibitors. hit rate 0.28% among 350,000; also: potency is read from the fitted curve at half-maximal effect; nearly all actives have a fitted effect of over 40% in size
Target sequence (Q9NUW8 whole entry, looked up): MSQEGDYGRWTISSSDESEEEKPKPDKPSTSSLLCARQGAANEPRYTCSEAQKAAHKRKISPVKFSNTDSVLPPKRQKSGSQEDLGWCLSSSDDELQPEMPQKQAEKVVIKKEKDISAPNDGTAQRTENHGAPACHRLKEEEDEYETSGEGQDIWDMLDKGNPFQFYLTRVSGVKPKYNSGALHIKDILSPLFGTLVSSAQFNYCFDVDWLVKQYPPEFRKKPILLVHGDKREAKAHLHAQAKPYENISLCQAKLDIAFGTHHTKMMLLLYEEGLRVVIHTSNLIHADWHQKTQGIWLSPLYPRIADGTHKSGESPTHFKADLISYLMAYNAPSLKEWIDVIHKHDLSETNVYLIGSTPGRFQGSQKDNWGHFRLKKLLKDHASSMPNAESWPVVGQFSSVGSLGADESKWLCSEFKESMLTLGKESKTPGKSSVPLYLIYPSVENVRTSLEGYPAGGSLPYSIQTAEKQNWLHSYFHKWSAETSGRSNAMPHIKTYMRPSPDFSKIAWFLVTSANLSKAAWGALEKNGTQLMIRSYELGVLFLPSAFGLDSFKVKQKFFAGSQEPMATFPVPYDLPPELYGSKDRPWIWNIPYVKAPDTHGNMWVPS
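Recombinant human Tdp1 (E. coli-expressed, 1 nM final) preincubated with compounds 15 min at room temperature, then 5'-biotin/3'-phosphotyrosine-FITC DNA substrate (15 nM final) added for 5 min. AlphaScreen beads (10 ug/ml final) added 10 min; cleavage lowers signal.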
DT40 TDP1 no CPT – qHTS for Inhibitors of human tyrosyl-DNA phosphodiesterase 1 (TDP1): qHTS in cells in absence of CPT | Potency, µM (doses to about 46.2 µM), without a hit: at the top dose activity change, negative = growth inhibition, hits mostly inhibitors | DT40 Tdp1-/- hTDP1 cells, no CPT, ATP luminescence, 48 h | hit rate 15% among 420,000; also: potency is read from the fitted curve at half-maximal effect; nearly all actives have a fitted effect of over 55% in size
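DT40 Tdp1-/-;hTDP1 cells, no CPT (DMSO vehicle only), 400 cells/well; compounds pin-transferred; ≥48 hr, 37 °C; CellTiter-Glo 30 min RT dark, luminescence read.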
ELG1 DNA repair – inhibitors of ELG1-dependent DNA repair in HEK293T cells; HEK293T ELG1-luciferase reporter, luminescence, 16 h; DNA damage induced by 5-fluorouridine; Potency, µM (titrated, usually from 46.1 µM), without a hit: top-dose activity change, negative = inhibition, actives largely listed as inhibitors; hit rate 2.3% among 330,000; also: potency is read from the fitted curve at half-maximal effect; nearly all actives have a fitted effect of over 55% in size
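Luminescence from the luciferase reporter, measured 30 min after ONE-Glo reagent at room temperature, was the read-out. Beforehand, 2,000 cells per well were exposed for 16 hr at 37 °C to 5-fluorouridine together with compound or vehicle.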
Giardia kill – kills Giardia lamblia | Giardia lamblia trophozoite viability | activity change, % at 7.66 µM, hits read low | hit rate 0.15% among 340,000 | AID 540267; in the data active = activity change below about -80%; inconclusive = between about -30% and that limit;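 also: parasites exposed to compound for two days anaerobically before the ATP read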
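Trophozoite viability was measured as ATP-dependent luminescence, read 15-30 min after reagent addition. Before that, parasites at 100 cells/well were exposed to compounds for 48 h, anaerobically, at 37 deg C.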
* hit, by the source's call; ! = a repeat was not active; [ ] = remark or other dose. Unless noted, calls follow the shape of the dose curve; as a rule, active = well fitted curve in the direction sought with a large enough effect; inconclusive = small, poorly fitted or top-dose-only effect, or another doubt; inactive = no such curve, though single readings can be large; an effect the other way counts as inactive or inconclusive. % is scaled to controls: 0 for no effect and ±100 for the full control effect.

Results for CN(c1ccc(Cl)cc1)c1cc(=O)n(C)c2ccccc12 ?
DT40 TDP1 CPT: 12.6µM*; IL-1B inflam inh: 1.6; TDP1 inh: 2.1%; DT40 TDP1 no CPT: inconclusive; ELG1 DNA repair: inconclusive; Giardia kill: 6.5

Results for COc1cccc(-c2cnc(-c3ccncc3)nc2C2CCN(C(=O)Cc3csc(C)n3)CC2)c1 ?
DT40 TDP1 CPT: -1.8%[9.04 µM]; DT40 TDP1 no CPT: inconclusive

How did CCn1c2c(c(=O)n3ncc(C(=O)Nc4cccc(Cl)c4C)c13)CN(Cc1ccc(OC)cc1)CC2 do in these assays?
DT40 TDP1 CPT: 20.6µM*; TDP1 inh: 6.5%; DT40 TDP1 no CPT: inconclusive

What do the screens show for `O=C(Cc1ccc(Cl)c(Cl)c1)N1CCOCC1`?
DT40 TDP1 CPT: -10.9%; IL-1B inflam inh: 2.1; DT40 TDP1 no CPT: 17.1%; ELG1 DNA repair: inconclusive; Giardia kill: -14.9

Results for Cc1nn(CC(=O)Nc2cccc(S(N)(=O)=O)c2)c(C)c1[N+](=O)[O-] ?
DT40 TDP1 CPT: 1.8%; IL-1B inflam inh: 19.1; TDP1 inh: -3.4%; DT40 TDP1 no CPT: 2.6%; ELG1 DNA repair: -19.8%; Giardia kill: inconclusive

How did COc1cc(=O)n2c(c1C(=O)NC(C)c1ccco1)CCN(C(=O)c1ccccc1SC)CC2 (stereo not drawn) do in these assays?
DT40 TDP1 CPT: -10.6%; DT40 TDP1 no CPT: -8.2%

How did COc1ccccc1NC(=O)C(=O)NCCC1CCCCN1S(=O)(=O)c1cccs1 (stereo not drawn) do in these assays?
DT40 TDP1 CPT: 29.1µM*; IL-1B inflam inh: -16.8; TDP1 inh: 0.4%; DT40 TDP1 no CPT: 18.4µM*; ELG1 DNA repair: inconclusive; Giardia kill: -19.4

What do the screens show for `COc1cc(NC(=O)c2cc(-c3ccc(Cl)c(Cl)c3)on2)cc(OC)c1OC`?
DT40 TDP1 CPT: 8.2µM*; TDP1 inh: 0.0%; DT40 TDP1 no CPT: inconclusive

How did N#Cc1cccc(-c2nc3cnc(N4CCOCC4)nc3n(C3CC3)c2=O)c1 do in these assays?
DT40 TDP1 CPT: -2.2%; DT40 TDP1 no CPT: -2.9%

How did COc1ccccc1-c1nccc(N2CCN(C)CC2)n1 do in these assays?
DT40 TDP1 CPT: -2.9%; DT40 TDP1 no CPT: -8.1%

Results for COc1ccc(C(=O)Nc2ccc(O)c3ccccc23)cc1 ?
DT40 TDP1 CPT: inconclusive; IL-1B inflam inh: 0.0; DT40 TDP1 no CPT: 25.9µM*; Giardia kill: 5.4

How did CCN(CC)C(=O)N1CCN(C)CC1 do in these assays?
DT40 TDP1 CPT: 1.01µM*!; IL-1B inflam inh: -12.5; TDP1 inh: 5.7%[56.1 µM]; DT40 TDP1 no CPT: inconclusive; Giardia kill: -3.0

How did Cc1ccc(OCCn2cc(C(=O)c3ccco3)c3ccccc32)cc1C do in these assays?
DT40 TDP1 CPT: 14.6µM*; TDP1 inh: 0.0%; DT40 TDP1 no CPT: 18.4µM*

What do the screens show for `Oc1ccccc1-c1nc(-c2cccs2)c(-c2cccs2)[nH]1`?
DT40 TDP1 CPT: inconclusive; TDP1 inh: 4.7%; DT40 TDP1 no CPT: inconclusive

Results for COc1ccc(CCNC(=O)C(=O)NCC2CCCN2S(=O)(=O)c2ccccc2)cc1 (stereo not drawn) ?
DT40 TDP1 CPT: 20.6µM*; IL-1B inflam inh: -30.0; TDP1 inh: 0.8%; DT40 TDP1 no CPT: 18.4µM*; ELG1 DNA repair: inconclusive; Giardia kill: 11.9

How did O=C1C(C=Nc2ccc(F)cc2)=C(O)c2ccccc21 do in these assays?
DT40 TDP1 CPT: 8.4%; IL-1B inflam inh: -15.6; TDP1 inh: 4.8%; DT40 TDP1 no CPT: -15.1%; ELG1 DNA repair: inconclusive; Giardia kill: -9.0

How did COc1cc(CN(C(=O)c2ccccc2[N+](=O)[O-])c2ccccn2)cc(OC)c1OC do in these assays?
DT40 TDP1 CPT: inconclusive; TDP1 inh: 6.8%; DT40 TDP1 no CPT: 14.6µM*

What do the screens show for `C[C@@H]1CCCCO[C@H](CN(C)C(=O)c2ccncc2)[C@H](C)CN([C@@H](C)CO)C(=O)c2cc(NC(=O)c3ccccc3)ccc2O1`?
DT40 TDP1 CPT: -3.7%; IL-1B inflam inh: 11.1; DT40 TDP1 no CPT: 3.6%

Screening data (PubChem BioAssay)
